SMILES strings stand for the structures. The source made the active and inactive calls.

The test system of experiment [1] is Plasmodium falciparum Sir2 (PF13_0152, Sir2A). Description: Plasmodium falciparum Sir2A binding compounds – biochemical, small-molecule microarray, 635 nm fluorescence, primary screen (AID 1098).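 Also: score merges spot fluorescence intensity with its signal-to-noise ratio.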 To be noted: fluorescence 635 nm, higher = more signal.
A short description of experiment [2]: probe aDKK1 binding to arrayed compounds – biochemical, biotinylated probe, 635/667 nm fluorescence, primary screen (AID 1099).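 Also: score merges 667nm spot fluorescence with signal to noise across triplicate slides.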 To be noted: small-molecule microarray, higher = more signal.
Experiment [3] is described as follows: probe aCHRDL2 binding to arrayed compounds – biochemical, biotinylated probe, 635/667 nm fluorescence, primary screen (AID 1100). To be noted: small-molecule microarray, higher = more signal.
Experiment [4] in a line: change in splice reporter luminescence, either direction, cell-based, HEK293, spliceosome inhibition project, primary screen (AID 1101).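 Also: HEK293 cells carrying a splicing-competent luciferase reporter gene; test concentration not given here.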 To be noted: HEK293 splicing luciferase reporter, 24 h, higher = more signal, called active from +8 up or from −8 down. In general terms: A reporter such as luciferase makes a cellular process visible.
In experiment [5] the target is Fibroblast growth factor 10 (Homo sapiens) (UniProt O15520). Nature of the experiment: compounds binding fibroblast growth factor 10 – biochemical, small-molecule microarray, 635 nm fluorescence, primary screen (AID 1102). The settings on record: FGF10 binding, fluorescence 635 nm, higher = more signal.
Chain of Fibroblast growth factor 10 (Homo sapiens) (O15520 whole entry, looked up): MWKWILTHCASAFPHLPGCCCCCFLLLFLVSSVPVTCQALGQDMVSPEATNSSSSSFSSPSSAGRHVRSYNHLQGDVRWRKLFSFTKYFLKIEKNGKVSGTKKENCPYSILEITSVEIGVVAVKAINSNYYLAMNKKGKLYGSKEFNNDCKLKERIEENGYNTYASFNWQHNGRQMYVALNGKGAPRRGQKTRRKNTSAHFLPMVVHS
Experiment [6] has as its system glycogen synthase kinase-3 (GSK3A per assay name; protocol says GSK3B). Description: compounds binding glycogen synthase kinase-3 – biochemical, small-molecule microarray, 635 nm fluorescence, GSK3A, primary screen (AID 1103). Also: the record names both GSK3A and GSK3B. The settings on record: fluorescence 635 nm, higher = more signal.
For experiment [7], the target named is Epidermal growth factor receptor (Homo sapiens) (UniProt P00533). Description: compounds binding epidermal growth factor receptor – biochemical, small-molecule microarray, 635 nm fluorescence, primary screen (AID 1104).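 Also: score merges 667 nm emission intensity with spot signal to noise over triplicate slides.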 To be noted: EGFR binding, higher = more signal.
Chain of Epidermal growth factor receptor (Homo sapiens) (P00533 whole entry, looked up): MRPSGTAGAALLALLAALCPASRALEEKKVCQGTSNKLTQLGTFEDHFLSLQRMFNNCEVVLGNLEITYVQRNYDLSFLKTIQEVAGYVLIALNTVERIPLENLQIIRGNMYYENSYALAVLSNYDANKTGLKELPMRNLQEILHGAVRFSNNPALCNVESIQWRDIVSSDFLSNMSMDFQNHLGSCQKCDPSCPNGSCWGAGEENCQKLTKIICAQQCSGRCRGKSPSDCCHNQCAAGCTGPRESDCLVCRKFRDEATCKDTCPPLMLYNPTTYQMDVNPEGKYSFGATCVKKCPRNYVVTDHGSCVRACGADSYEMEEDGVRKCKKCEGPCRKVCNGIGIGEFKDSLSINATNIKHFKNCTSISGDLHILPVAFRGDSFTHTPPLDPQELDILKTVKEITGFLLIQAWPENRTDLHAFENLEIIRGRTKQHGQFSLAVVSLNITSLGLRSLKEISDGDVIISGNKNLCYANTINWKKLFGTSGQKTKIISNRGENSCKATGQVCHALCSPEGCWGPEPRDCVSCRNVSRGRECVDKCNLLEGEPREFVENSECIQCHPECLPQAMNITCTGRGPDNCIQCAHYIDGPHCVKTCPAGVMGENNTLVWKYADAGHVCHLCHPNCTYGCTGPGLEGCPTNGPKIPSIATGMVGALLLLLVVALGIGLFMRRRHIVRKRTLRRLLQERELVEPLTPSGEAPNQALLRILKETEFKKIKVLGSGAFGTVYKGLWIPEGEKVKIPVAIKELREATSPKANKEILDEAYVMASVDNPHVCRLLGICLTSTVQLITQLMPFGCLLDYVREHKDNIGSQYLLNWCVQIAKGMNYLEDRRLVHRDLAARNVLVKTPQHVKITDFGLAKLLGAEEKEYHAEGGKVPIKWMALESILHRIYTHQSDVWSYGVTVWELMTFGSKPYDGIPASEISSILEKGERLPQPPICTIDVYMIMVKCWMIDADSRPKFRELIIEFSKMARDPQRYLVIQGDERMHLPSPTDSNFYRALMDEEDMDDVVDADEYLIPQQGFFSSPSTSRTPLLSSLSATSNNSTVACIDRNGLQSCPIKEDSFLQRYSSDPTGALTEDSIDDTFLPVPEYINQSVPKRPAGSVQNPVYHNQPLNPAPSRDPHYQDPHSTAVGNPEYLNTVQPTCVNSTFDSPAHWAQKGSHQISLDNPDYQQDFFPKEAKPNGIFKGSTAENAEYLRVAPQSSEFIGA
For experiment [8], the target named is Follistatin-related protein 3 (Homo sapiens) (UniProt O95633). Nature of the experiment: compounds binding follistatin-related protein 3 – biochemical, small-molecule microarray, 635 nm fluorescence, primary screen (AID 1105).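 Also: score merges emission near 667 nm and signal to noise per printed spot across three slides.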 The settings on record: FSTL3 binding, higher = more signal.
Chain of Follistatin-related protein 3 (Homo sapiens) (O95633 whole entry, looked up): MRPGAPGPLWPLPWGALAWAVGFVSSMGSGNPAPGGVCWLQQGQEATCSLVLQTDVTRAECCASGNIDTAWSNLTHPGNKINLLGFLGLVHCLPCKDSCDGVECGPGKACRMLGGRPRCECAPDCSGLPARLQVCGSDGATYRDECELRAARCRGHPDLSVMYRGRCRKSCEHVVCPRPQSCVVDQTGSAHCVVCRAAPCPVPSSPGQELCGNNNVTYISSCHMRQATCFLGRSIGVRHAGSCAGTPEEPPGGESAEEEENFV
The target of experiment [9] is Dickkopf-related protein 1 (Homo sapiens) (UniProt O94907). Nature of the experiment: small molecules binding DKK1 protein – biochemical, small-molecule microarray, 635 nm fluorescence scan, primary screen (AID 1106).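 Also: score merges emission near 667 nm with signal to noise over three replicate slides.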 To be noted: higher = more signal.
Chain of Dickkopf-related protein 1 (Homo sapiens) (O94907 whole entry, looked up): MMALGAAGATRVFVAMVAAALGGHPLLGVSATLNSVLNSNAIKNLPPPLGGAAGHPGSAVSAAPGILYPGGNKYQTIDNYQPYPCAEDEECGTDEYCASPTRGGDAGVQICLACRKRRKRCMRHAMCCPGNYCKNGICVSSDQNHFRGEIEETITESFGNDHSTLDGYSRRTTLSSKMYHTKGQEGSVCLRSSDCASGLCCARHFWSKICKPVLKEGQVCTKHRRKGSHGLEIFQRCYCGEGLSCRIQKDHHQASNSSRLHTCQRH
The subject of experiment [10] is Inhibin beta A chain (activin A). Description: small molecules binding activin A – biochemical, small-molecule microarray, 635 nm fluorescence scan, primary screen (AID 1107).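 Also: mouse activin A protein probed at 4.33 µg/mL on printed slides; score merges bound-protein fluorescence near 667 nm with spot signal-to-noise.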 The settings on record: INHBA, higher = more signal.
The subject of experiment [11] is Human papillomavirus type 1a protein E7 (residues 44-93). Description: small molecules binding HPV E7 44-93 – biochemical, small-molecule microarray, residues 44-93, 635 nm fluorescence, primary screen (AID 1108).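 Also: E7 fragment applied at 1 µg/mL in TBST for 1 h at 4 C; score combines spot fluorescence with its signal to noise ratio.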 The settings on record: fluorescence 635 nm, higher = more signal.
Experiment [12] can be described thus: hepatitis C replication reporter changes, two-sided – Huh7 cells, luciferase reporter, HCV replication inhibitor project, primary screen (AID 1109).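 Also: huh7 hepatoma cells harbouring a luciferase neomycin HCV replicon reporter; luciferase luminescence as measure of HCV replicon replication; test concentration not given here.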 To be noted: Huh7 HCV replicon luciferase reporter, 48 h; higher = more signal.
Experiment [13] deals with Left-right determination factor 2 (Homo sapiens) (UniProt O00292). Description: small molecules binding LEFTY2 protein – biochemical, small-molecule microarray, 635 nm fluorescence scan, primary screen (AID 1110). The settings on record: higher = more signal.
Chain of Left-right determination factor 2 (Homo sapiens) (O00292 whole entry, looked up): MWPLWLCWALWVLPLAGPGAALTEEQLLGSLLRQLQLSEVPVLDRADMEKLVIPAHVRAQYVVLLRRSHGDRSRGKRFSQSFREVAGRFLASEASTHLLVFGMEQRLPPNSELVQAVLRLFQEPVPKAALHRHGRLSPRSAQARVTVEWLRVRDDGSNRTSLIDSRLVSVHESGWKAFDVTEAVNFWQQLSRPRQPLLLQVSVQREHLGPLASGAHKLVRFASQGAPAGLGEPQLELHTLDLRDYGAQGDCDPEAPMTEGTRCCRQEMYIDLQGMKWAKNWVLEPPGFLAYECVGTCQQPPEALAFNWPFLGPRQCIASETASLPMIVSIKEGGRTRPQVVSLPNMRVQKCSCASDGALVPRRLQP
The target in experiment [14] is Calmodulin-1 (Homo sapiens) (UniProt P0DP23). Description: small molecules binding calmodulin-1 with EGTA – biochemical, small-molecule microarray, Cy5-labelled CALM1, profiling panel (AID 1111).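 Also: labelled calmodulin applied in Tris saline Tween buffer holding calcium plus EGTA and DTT.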 To be noted: Cy5-CALM1 binding fluorescence, higher = more signal.
Experiment [15] has the same target. Nature of the experiment: small molecules binding Ca-loaded calmodulin-1 – biochemical, small-molecule microarray, Cy5-labelled CALM1, plus calcium, artefact control for SMM control-protein annotation, profiling panel (AID 1112).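 Also: score merges spot fluorescence with signal to noise from triplicate slides.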 The settings on record: Cy5-CALM1 binding fluorescence, higher = more signal.
A short description of experiment [16]: probe aWnt5a binding to arrayed compounds – biochemical, biotinylated probe, 635/667 nm fluorescence, primary screen (AID 1113).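 Also: score merges 667 nm fluorescence intensity with signal-to-noise per printed feature.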 The settings on record: small-molecule microarray, higher = more signal.
Experiment [17] is described as follows: probe aShh binding to arrayed compounds – biochemical, biotinylated probe, 635/667 nm fluorescence, primary screen (AID 1114).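 Also: probe is biotin-labelled aShh protein from a stem cell growth factor screen; measures binding of labelled protein to compounds printed on the slide; score merges feature fluorescence at 667 nm with signal-to-noise.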 The settings on record: small-molecule microarray, higher = more signal.
Experiment [18] is described as follows: probe aNog binding to arrayed compounds – biochemical, biotinylated probe, 635/667 nm fluorescence, primary screen (AID 1115).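 Also: probe is biotinylated aNog protein used at 0.15 µg/mL for 1 h at 4 C; z-score combines 667 nm fluorescence of each spot with its signal to noise.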 The settings on record: small-molecule microarray, higher = more signal.
Experiment [19] has as its target Torsin-1A-interacting protein 1 (Homo sapiens) (UniProt Q5JTV8). Description: compound microarray binding of lysate hLAP1 – cell lysate, small-molecule microarray, COS7 lysate, 635/667 nm fluorescence, primary screen (AID 1116). To be noted: 635 nm fluorescence, higher = more signal.
The target of experiment [20] is Alpha-bungarotoxin (Bungarus multicinctus) (UniProt P60615). Description: compounds binding labelled alpha-BTX control protein – biochemical, small-molecule microarray, Alexa647 label, 635/667 nm fluorescence, artefact control for SMM control protein annotation, profiling panel (AID 1117). To be noted: alpha-BTX-A647 binding fluorescence, higher = more signal.
Chain of Alpha-bungarotoxin (Bungarus multicinctus) (P60615 whole entry, looked up): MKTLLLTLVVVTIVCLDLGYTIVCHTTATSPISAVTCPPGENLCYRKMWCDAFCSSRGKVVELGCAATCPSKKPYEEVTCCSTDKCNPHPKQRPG

Chain of Torsin-1A-interacting protein 1 (Homo sapiens) (Q5JTV8 whole entry, looked up): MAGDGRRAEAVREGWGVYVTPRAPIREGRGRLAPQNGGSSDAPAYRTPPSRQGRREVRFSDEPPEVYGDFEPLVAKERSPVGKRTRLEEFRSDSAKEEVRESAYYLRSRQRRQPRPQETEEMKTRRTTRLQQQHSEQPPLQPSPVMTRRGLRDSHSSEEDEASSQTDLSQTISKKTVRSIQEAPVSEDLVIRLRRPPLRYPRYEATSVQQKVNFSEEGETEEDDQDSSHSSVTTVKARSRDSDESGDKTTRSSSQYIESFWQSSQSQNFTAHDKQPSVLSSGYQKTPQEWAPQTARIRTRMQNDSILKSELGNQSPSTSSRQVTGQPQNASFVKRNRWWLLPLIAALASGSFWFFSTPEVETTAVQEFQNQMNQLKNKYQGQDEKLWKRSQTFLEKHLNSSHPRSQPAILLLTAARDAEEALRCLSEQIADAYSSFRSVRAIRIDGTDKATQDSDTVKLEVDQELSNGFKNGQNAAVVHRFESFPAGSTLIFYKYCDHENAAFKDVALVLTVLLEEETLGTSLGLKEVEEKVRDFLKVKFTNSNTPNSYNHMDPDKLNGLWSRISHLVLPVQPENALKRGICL

In the case of `COC(=O)C1=CC(CCCO)=CC(c2ccc(CN3CCCC3)cc2)N(Cc2cc3c(cc2Br)OCO3)C=C1C(=O)OC` (stereo not given), the composite z-score in experiment [1] was 1.16; in [2], 1.12; in experiment [3], 0.986; in experiment [5], 1.45; in experiment [6], 0.636; in experiment [7], 0.19. The composite z-score in experiment [8] was 1.46; in experiment [9], 0.836; in experiment [10] it was 1.13; in experiment [11] it was 1.39; in experiment [13], 0.688; in [14] it was 1.9. Also, the composite z-score in experiment [15] was 0.795; in experiment [16], 0.212; in experiment [17] it was 0.839; in experiment [18], -0.603; in experiment [19] it was 1.48; in [20], 0.853. Further, the figures for the z-score in experiment [4] and in experiment [12] were -0.967 (inactive) and -0.803, respectively.
Consider `[N-]=[N+]=NCc1ccccc1C[C@@]1(C(=O)N2CCCCC2)N=C(c2ccc(OCCCO)cc2)O[C@@H]1c1ccccc1CN=[N+]=[N-]`, for which the composite z-score in experiment [1] was 0.649; in experiment [2] it was 0.453; in experiment [3], 1.07; in experiment [5], 0.375; in [6], 0.962; in experiment [7], -0.0197. The composite z-score in experiment [8] is -0.0105; in experiment [9], 0.287; in experiment [10] it was 0.964; in [11], 0.905; in experiment [13], -0.133; in experiment [14] it was 2.02. Moreover, the composite z-score in [15] is 1.37; in experiment [16], -0.101; in experiment [17] it was -0.0626; in experiment [18], 1.31; in [19], 1.01; in experiment [20] it was 1.5. The z-score in experiment [4] was -0.4 (inactive); in experiment [12] it was -2.73.
Turning to `C=C(/C(=C/C[C@@H](OC(C)=O)c1ccc(CO)o1)c1cc(C(=O)OC)ccc1OC)C(C)C`, the composite z-score is 0.12 in [1]; -0.22 in experiment [2]; -0.256 in [3]; 1.02 in experiment [5]; 0.469 in experiment [6]; -0.132 in experiment [7]. Also, the composite z-score in experiment [8] amounted to 0.347; in experiment [9], 0.251; in experiment [10], 0.995; in [11], 0.443; in experiment [13] it was 0.192; in experiment [14] it was 0.189. Besides, the composite z-score in experiment [15] is -0.657; in experiment [16] it was 0.0251; in experiment [17], 0.216; in experiment [18], 0.141; in [19] it was -0.144; in experiment [20], -0.0861. Also, the z-score is 0.227 (inactive) in [4] and -0.9 in experiment [12].
Take `O=C1C2C=CC(C(O)c3cc(C(F)(F)F)cc(C(F)(F)F)c3)N(Nc3ccccc3F)C2C(=O)N1c1ccccc1` (stereo not given): the composite z-score in experiment [1] was 0.99; in [2], 1.09; in [3] it was 1.03; in [5], 0.223; in experiment [6], 0.708; in experiment [7], -0.855. Further, the composite z-score is -0.19 in experiment [8]; -0.795 in experiment [9]; 0.37 in experiment [10]; 0.962 in experiment [11]; -0.327 in experiment [13]; 0.896 in experiment [14]. For the same compound, the composite z-score in experiment [15] was 0.681; in experiment [16] it was -0.043; in [17], 0.957; in experiment [18] it was 1.97; in experiment [19] it was 0.985; in experiment [20] it was 0.383. In addition, the z-score in experiment [4] was 0.537 (inactive); in experiment [12], -2.74.
Turning to `C=CCNC(=O)[C@H]1[C@@H]2C(=O)O[C@@H](c3ccccc3)[C@@H](c3ccccc3)N2[C@@H](c2ccc(OCCO)cc2)[C@]12C(=O)Nc1ccc(C#CCNC(N)=O)cc12`, the composite z-score in experiment [1] was 1.2; in experiment [2], 0.867; in [3], 1.05; in experiment [5], 1.13; in experiment [6], 0.332; in experiment [7] it was -0.471. Also, the composite z-score in experiment [8] stood at 0.65; in [9], 0.0352; in experiment [10], 0.624; in experiment [11], 0.0863; in experiment [13] it was 0.192; in experiment [14], 1.41. The composite z-score was 1.15 in [15]; -0.0009 in experiment [16]; 0.163 in [17]; 0.85 in experiment [18]; 0.311 in experiment [19]; 2.07 in experiment [20]. Besides, the z-score in [4] is -0.595 (inactive); in experiment [12], -0.587.

The values are drawn from PubChem BioAssay.
